A number with no mark means an inactive call. Calls of active or inactive are those of the source. Calls follow the shape of the full dose curve.
These compounds were tested against Estrogen receptor (Homo sapiens) (UniProt P03372) (assay: qHTS assay to identify small molecule agonists of the estrogen receptor alpha (ER-alpha) signaling pathway in the presence of an antagonist (AID 1259383; also: top concentration of the series differs between compounds; nearly all actives have a fitted effect of over 15% in size)). Settings: VM7Luc4E2 cells, ERE-luciferase, +ICI-182,780, 22 h; series mostly up to 92.4 µM.
Estrogen receptor (Homo sapiens), sequence (P03372 whole entry, looked up): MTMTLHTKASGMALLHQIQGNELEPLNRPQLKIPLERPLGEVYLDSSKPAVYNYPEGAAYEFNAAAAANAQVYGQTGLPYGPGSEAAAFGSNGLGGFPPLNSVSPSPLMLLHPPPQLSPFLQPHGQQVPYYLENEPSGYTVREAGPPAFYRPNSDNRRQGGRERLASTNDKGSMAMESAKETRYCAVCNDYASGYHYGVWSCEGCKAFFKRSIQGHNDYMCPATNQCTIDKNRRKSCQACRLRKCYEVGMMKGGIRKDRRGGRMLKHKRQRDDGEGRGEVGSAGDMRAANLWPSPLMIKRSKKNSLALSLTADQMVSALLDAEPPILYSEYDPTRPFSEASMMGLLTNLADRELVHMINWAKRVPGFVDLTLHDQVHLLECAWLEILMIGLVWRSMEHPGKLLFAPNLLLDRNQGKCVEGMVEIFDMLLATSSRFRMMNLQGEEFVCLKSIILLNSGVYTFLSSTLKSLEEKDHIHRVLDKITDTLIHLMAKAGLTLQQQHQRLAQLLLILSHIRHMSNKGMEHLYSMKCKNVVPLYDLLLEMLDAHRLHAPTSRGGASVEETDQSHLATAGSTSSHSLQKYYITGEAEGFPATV
Excerpt: National Center for Advancing Translational Sciences [NCATS] NIH Chemical Genomics Center [NCGC] U.S. Environmental Protection Agency [EPA] National Institutes of Environmental Health Sciences [NIEHS] National Toxicology Program [NTP] Assay overview: Estrogen receptor (ER), a member of nuclear hormone receptor plays an important role in development, metabolic homeostasis and reproduction. Two subtypes of ER, ER-alpha and ER-beta, have similar expression patterns with some uniqueness in both types. Endocrine disrupting chemicals (EDCs) and their interactions with steroid hormone receptors like ER causes disruption of normal endocrine function. Therefore, it is important to understand the effect of environmental chemicals in ER signaling pathway. For identifying ER agonists, VM7Luc4E2 cell line has been used in the current assay. VM7Luc4E2 cell line (provided by Denison MS, University of California) endogenously expresses full-length ER-alpha and is stably transfected with a plasmid containing four estrogen responsive elements (ERE) upstream of a luciferase reporter gene. This current screening for measuring luciferase reporter gene activity using VM7Luc4E2 cells against Tox21 10K library collection is a confirmation study on agonist mode screening in presence of ER-antagonist (ICI-182,780) at 10.0nM final concentration.
Assay Protocol Summary: VM7Luc4E2 cells were cultured in phenol red free assay medium containing 10% charcoal stripped FBS for 5 days prior to the assay. The cells were dispensed at 4,000 cells in 4uL of assay medium per well into white wall/solid-bottom 1536-well plates (Corning Life Sciences, Corning, NY) using a Multidrop Combi (Thermo Fisher Scientific Inc., Waltham, MA) dispenser. After the assay plates were incubated at 37C and 5% CO2 for 24hr, 1uL of 10.0nM (final concentration) ICI-182,780 or assay buffer was added using two separate tips of Flying Reagent Dispenser (FRD, Aurora Discovery, San Diego, CA). Then 23nL of compounds dissolved in DMSO at 15 concentrations and positive controls or DMSO only was transferred to the assay plates by a Pintool station (Wako, San Diego, CA). The assay plates were incubated at 37C and 5% CO2 for 22hr. For luciferase read, 4uL/well ONE-Glo reagent (Promega Corporation, Madison, WI) was added to each well using FRD and after 30min incubation at room temperature, luminescence signal was measured on ViewLux plate reader (PerkinElmer, Shelton, CT).
% is scaled to controls: 0 for no effect and ±100 for the full control effect.

With `C[C@H](CCC(=O)O)[C@H]1CC[C@H]2[C@@H]3C(=O)C[C@@H]4CC(=O)CC[C@]4(C)[C@H]3CC(=O)[C@]12C` as the compound, how does the outcome read?
The outcome was “inactive”.

Which outcome does the source give for `O=C(OCC(O)CO)c1ccccc1Nc1ccnc2c(C(F)(F)F)cccc12` (stereo not given) here?
Its outcome is “inactive”.

With `CCCCN` as the compound, how does the outcome read?
Its outcome is “inactive”.

`COCCOCCOCCOCCO` was tested. Which outcome did it give?
Its outcome is “inactive”.

How did the outcome turn out when `CCOCCOC(=O)/C=C/c1ccc(OC)cc1` was run?
The outcome was “inactive”.

With `CN1C(C)(C)CCCC1(C)C` as the compound, how does the outcome read?
Its outcome is “inactive”.

`N[C@@H](CCC(=O)Nc1ccc([N+](=O)[O-])cc1)C(=O)O` was tested. Which outcome did it give?
Its outcome is “inactive”.

Which outcome does the source give for `COc1cc2c(cc1OC)[C@@H]1CC(=O)[C@@H](CC(C)C)CN1CC2` here?
The outcome was “inactive”.

Which outcome does the source give for `C=C(C)C1CCC(C)(O)CC1` (stereo not given) here?
The outcome was “inactive”.

For `CC(N)C(=O)OC(C)(C)Cc1ccc(Cl)cc1` (stereo not given), which outcome is on record?
Its outcome is “inactive”.

Which outcome does the source give for `CCCOC(=O)C(C)O` (stereo not given) here?
The outcome was “inactive”.

How did the outcome turn out when `COc1ccc2c(c1)C(=O)N(CCc1ccc(S(=O)(=O)NC(=O)NC3CCCCC3)cc1)C(=O)C2(C)C` was run?
The outcome was “inactive”.

For `CCCN1C[C@H](CSC)C[C@@H]2c3cccc4[nH]cc(c34)C[C@H]21`, which outcome is on record?
The outcome was “inactive”.

For `O=S(=O)(O)c1ccc2cc(O)c(S(=O)(=O)O)cc2c1`, which outcome is on record?
The outcome was “inactive”.

For `CCOC(=O)[C@H](CCc1ccccc1)N[C@@H](C)C(=O)N1C(=O)N(C)C[C@H]1C(=O)O`, which outcome is on record?
Its outcome is “inactive”.

Which outcome does the source give for `COc1cc2c(cc1OC)C(=O)CC2` here?
The outcome was “inactive”.

Which outcome does the source give for `CN(C)C(=O)CNC(=O)Cc1ccccc1` here?
The outcome was “inactive”.

Which outcome does the source give for `CC1=CCC(C(C)C)=CC1` here?
The outcome was “inactive”.

With `CCCCCCCCCC(C)=O` as the compound, how does the outcome read?
Its outcome is “inactive”.

How did the outcome turn out when `COc1ccc2nc(SCc3ncc(C)c(OC)c3C)[nH]c2c1` was run?
The outcome was “inactive”.

For `CC(=O)/C=C/C1C(C)=CCC(C)C1(C)C` (stereo not given), which outcome is on record?
Its outcome is “inactive”.

How did the outcome turn out when `CNC(=O)[C@H]1O[C@@H](n2cnc3c(NCc4cc(Cl)ccc4OCc4cc(C)no4)ncnc32)[C@H](O)[C@@H]1N` was run?
Its outcome is “inactive”.

`COCCOC(=O)C1=C(C)NC(C)=C(C(=O)OC(C)C)C1c1cccc([N+](=O)[O-])c1` (stereo not given) was tested. Which outcome did it give?
The outcome was “inactive”.

How did the outcome turn out when `CN(CCOc1ccc(NS(C)(=O)=O)cc1)CCc1ccc(NS(C)(=O)=O)cc1` was run?
The outcome was “inactive”.

With `O=C(O)CCSSCCC(=O)O` as the compound, how does the outcome read?
The outcome was “inactive”.

Which outcome does the source give for `O=C(CCNNC(=O)c1ccncc1)NCc1ccccc1` here?
Its outcome is “inactive”.

Which outcome does the source give for `CCCCCCCCC(=O)Cl` here?
The outcome was “inactive”.

Which outcome does the source give for `CCOC(=O)CC(=O)c1ccccc1` here?
The outcome was “inactive”.

`Cc1ccc2c(c1)OCC(=O)CO2` was tested. Which outcome did it give?
The outcome was “inactive”.

How did the outcome turn out when `CC(C)NCC(O)COc1ccc(COCCOC(C)C)cc1` (stereo not given) was run?
The outcome was “inactive”.

Which outcome does the source give for `COc1cc(C(=S)N2CCOCC2)cc(OC)c1OC` here?
Its outcome is “inactive”.

`O=C1c2ccccc2C(=O)N1CCl` was tested. Which outcome did it give?
The outcome was “inactive”.

For `CC1(C)S[C@@H]2[C@H](N=CN3CCCCCC3)C(=O)N2[C@H]1C(=O)O`, which outcome is on record?
Its outcome is “inactive”.

`Cc1ccc(C=O)cc1C` was tested. Which outcome did it give?
The outcome was “inactive”.

For `CCCCCCCC/C=C\CCCCCCCC(=O)OCCCC`, which activation is on record?
The activation was 0.165% [at 19 µM].

`CCCCOCCOC(=O)COc1nc(Cl)c(Cl)cc1Cl` was tested. Which outcome did it give?
The outcome was “inactive”.

Which outcome does the source give for `C=C(C)C(=O)OCc1ccccc1` here?
The outcome was “inactive”.

Which outcome does the source give for `Cc1ccsc1/C=C/C1=NCCCN1C` here?
The outcome was “inactive”.

With `Cc1ccccc1C(=O)Nc1ccc(C(=O)N2CCCC(N(C)C)c3ccccc32)cc1` (stereo not given) as the compound, how does the outcome read?
The outcome was “inactive”.

`CCOC(=O)c1ncn2c1CN(C)C(=O)c1cc(F)ccc1-2` was tested. Which outcome did it give?
The outcome was “inactive”.

— PubChem BioAssay (Tox21)
